# Source: PubChem BioAssay AID434998 (Southern Research Specialized Biocontainment Screening …, 2010)
# Values without a mark were called inactive. No rule for the calls is given here.
# Assay: S. Typhi GFP reporter counter-screen inhibition, SAR follow-up, counter-screen for PhoP regulon inhibitor project, purified and synthesized compounds, round 3 (AID 434998)
# Details: S. typhi GFP reporter fluorescence, high Mg2+ counter-screen, 4 h; series mostly up to 150 µM; inhibition: at the top concentration
row,Structure (SMILES),inhibition [%]
1,Cc1ccccc1CNC(=S)Nc1ccncc1,-0.79
2,O=C(Nc1cccc(F)c1)N1CCCN(Cc2ccccc2F)C1,14.9
3,S=C(NCCc1ccc(Cl)cc1)Nc1ccncc1,-10.1
4,O=C(Nc1ccc(I)cc1)N1CCCN(Cc2ccccc2F)C1,8.77
5,O=C(Nc1cccc(I)c1)N1CCCN(Cc2ccccc2F)C1,18.6
6,Cc1cccc(NC(=O)N2CCCN(Cc3ccccc3F)C2)c1,15.7
7,O=C(Nc1cccc(C(F)(F)F)c1)N1CCCN(Cc2ccccc2F)C1,18.6
8,N#Cc1ccccc1NC(=S)NCc1ccc(Cl)cc1,-7.18
9,O=C1C2=C(Nc3ccccc3SC2c2cccc(I)c2)c2ccccc21 (centres undefined),-114
10,O=C(Nc1ccc(Cl)cc1)N1CCCN(Cc2ccccc2Br)C1,1.59
11,O=C(Nc1ccc(Cl)cc1)N1CCCN(Cc2ccc(Br)cc2)C1,3.12
12,COc1ccccc1CNC(=S)Nc1ccncc1,1.37
13,N#Cc1ccc(NC(=S)NCc2ccc(Cl)cc2)cc1,-7.11
14,Cc1ccc(NC(=O)N2CCCN(Cc3ccccc3F)C2)cc1,2.92
